Assay [1] has as its system Human papillomavirus type 1a protein E7 (residues 44-93). The experiment in a line: HPV1a E7 fragment binders on microarrays, primary screen, biochemical, small-molecule microarray, residues 44-93, 635 nm fluorescence (AID 1108).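 Further: E7 fragment applied at 1 µg/mL in TBST for 1 h at 4 C; score combines spot fluorescence with its signal to noise ratio.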 As to conditions: small-molecule microarray binding, fluorescence 635 nm; higher = more signal.
Assay [2] in a line: modulators of HCV replicon luciferase signal, primary screen, HCV replication inhibitor project, Huh7 cells, luciferase reporter (AID 1109).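 Further: huh7 hepatoma cells harbouring a luciferase neomycin HCV replicon reporter; luciferase luminescence as measure of HCV replicon replication; test concentration not given here.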 As to conditions: 48 h, higher = more signal.
Assay [3] deals with Left-right determination factor 2 (Homo sapiens) (UniProt O00292). The experiment in a line: LEFTY2 binders on small-molecule microarrays, primary screen, biochemical, small-molecule microarray, 635 nm fluorescence scan (AID 1110). As to conditions: LEFTY2 binding, higher = more signal.
Assay [4] has as its target Calmodulin-1 (Homo sapiens) (UniProt P0DP23). Description: CALM1 binders on microarrays, EGTA buffer, profiling panel, biochemical, small-molecule microarray, Cy5-labelled CALM1 (AID 1111).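 Further: labelled calmodulin applied in Tris saline Tween buffer holding calcium plus EGTA and DTT.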 As to conditions: Cy5-CALM1 binding fluorescence, higher = more signal.
The target is the same in assay [5]. The experiment in a line: calcium-bound CALM1 binders on microarrays, profiling panel, artefact control for SMM control-protein annotation, biochemical, small-molecule microarray, Cy5-labelled CALM1, plus calcium (AID 1112).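 Further: score merges spot fluorescence with signal to noise from triplicate slides.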 As to conditions: Cy5-CALM1 binding fluorescence, higher = more signal.
Assay [6] can be described thus: small-molecule microarray binders of probe aWnt5a, primary screen, biochemical, biotinylated probe, 635/667 nm fluorescence (AID 1113).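 Further: score merges 667 nm fluorescence intensity with signal-to-noise per printed feature.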 The conditions noted are these: higher = more signal.
The nature of assay [7]: small-molecule microarray binders of probe aShh, primary screen, biochemical, biotinylated probe, 635/667 nm fluorescence (AID 1114).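 Further: probe is biotin-labelled aShh protein from a stem cell growth factor screen; measures binding of labelled protein to compounds printed on the slide; score merges feature fluorescence at 667 nm with signal-to-noise.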 As to conditions: higher = more signal.
Assay [8] in a line: small-molecule microarray binders of probe aNog, primary screen, biochemical, biotinylated probe, 635/667 nm fluorescence (AID 1115).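 Further: probe is biotinylated aNog protein used at 0.15 µg/mL for 1 h at 4 C; z-score combines 667 nm fluorescence of each spot with its signal to noise.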 As to conditions: higher = more signal.
The target in assay [9] is Torsin-1A-interacting protein 1 (Homo sapiens) (UniProt Q5JTV8). Description: LAP1 binders from COS7 cell lysate, primary screen, small-molecule microarray, 635/667 nm fluorescence (AID 1116). The conditions noted are these: COS7-hLAP1 lysate binding, 635 nm fluorescence, higher = more signal.
For assay [10], the target named is Alpha-bungarotoxin (Bungarus multicinctus) (UniProt P60615). The experiment in a line: alpha-bungarotoxin binders on microarray, profiling panel, artefact control for SMM control protein annotation, biochemical, small-molecule microarray, Alexa647 label, 635/667 nm fluorescence (AID 1117). The conditions noted are these: alpha-BTX-A647 binding fluorescence, higher = more signal.

The next assay has as its target Albumin (Bos taurus) (UniProt P02769). Description: bovine serum albumin binders on microarray, profiling panel, artefact control for SMM control protein annotation, biochemical, small-molecule microarray, Alexa647 label, 635/667 nm fluorescence (AID 1118).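 Further: score merges 667 nm emission intensity and signal-to-noise per printed compound spot.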 As to conditions: BSA-A647 binding, fluorescence 635 nm, higher = more signal.
A short description of assay [11]: small-molecule microarray binders of probe aXIP, primary screen, biochemical, NeuroSMM set, 635/667 nm fluorescence (AID 1119).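 Further: probe is the protein aXip251-270 applied at 1 µg/mL to compound-printed slides; binding of probe to printed compounds measured as 667 nm fluorescence plus signal to noise.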 The conditions noted are these: higher = more signal, called active from +8 up or from −8 down.
Assay [12] in a line: small-molecule binders of probe aNOTCH3, primary screen, biochemical, small-molecule microarray, 635/667 nm fluorescence (AID 1120).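 Further: probe is a biotin-tagged antibody raised against NOTCH3 rather than NOTCH3 protein; score merges spot fluorescence near 667 nm with spot signal to noise.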 As to conditions: higher = more signal.
Assay [13] in a line: small-molecule binders of probe aNOTCH2, primary screen, biochemical, small-molecule microarray, 635/667 nm fluorescence (AID 1121).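 Further: score merges feature fluorescence read at 667 nm with its signal to noise.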 As to conditions: higher = more signal.
For assay [14], the target named is Carbonic anhydrase 2 (Homo sapiens) (UniProt P00918). Description: CAII small-molecule binders, profiling panel, biochemical, small-molecule microarray, Alexa647-labelled CAII (AID 1122). The conditions noted are these: CAII-A647 binding fluorescence, higher = more signal.
The nature of assay [15]: COS7 lysate on small-molecule microarray, probe aHis, 635 nm (AID 1123).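 Further: z-score combines 667nm fluorescence intensity with signal-to-noise per printed compound spot.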 The conditions noted are these: COS7 cell lysate, fluorescence, higher = more signal.
A short description of assay [16]: compound binding in COS7 lysate, probe aLAP1, primary screen, cell lysate, small-molecule microarray (AID 1124).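 Further: lysate comes from COS7 cells expressing LAP1 and is applied at 0.3 µg/mL; score merges spot fluorescence near 667 nm with signal-to-noise over triplicate slides.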 As to conditions: probe aLAP1, fluorescence, higher = more signal.
The next assay has as its system Sam68 (KHDRBS1). Description: Sam68 small-molecule binders, primary screen, biochemical, small-molecule microarray, 635 nm fluorescence (AID 1125).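 Further: score merges 667 nm channel intensity with signal to noise over triplicate slides.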 As to conditions: small-molecule microarray binding, higher = more signal.
The test system of assay [17] is Chordin-like protein 2 (CHRDL2). The experiment in a line: CHRDL2 small-molecule binders, primary screen, biochemical, small-molecule microarray, 635 nm fluorescence (AID 1126).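 Further: printed compound slides probed with Chrdl2 protein at 4 µg/mL for 1 h at 4 C; score merges 667 nm emission intensity with signal to noise over three replicate slides.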 The conditions noted are these: small-molecule microarray binding, fluorescence 635 nm; higher = more signal.
In assay [18] the target is Concanavalin-A (Canavalia ensiformis) (UniProt P02866). Description: ConA small-molecule binders, primary screen, artefact control for SMM control protein annotation, biochemical, small-molecule microarray, Alexa647 label, 635 nm (AID 1127).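 Further: z combines 667 nm emission intensity with signal-to-noise across three replicate slides.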 The conditions noted are these: ConA-A647 binding fluorescence, higher = more signal.

SMILES strings stand for the structures. The source made the active and inactive calls.

Albumin (Bos taurus), sequence (P02769 whole entry, looked up): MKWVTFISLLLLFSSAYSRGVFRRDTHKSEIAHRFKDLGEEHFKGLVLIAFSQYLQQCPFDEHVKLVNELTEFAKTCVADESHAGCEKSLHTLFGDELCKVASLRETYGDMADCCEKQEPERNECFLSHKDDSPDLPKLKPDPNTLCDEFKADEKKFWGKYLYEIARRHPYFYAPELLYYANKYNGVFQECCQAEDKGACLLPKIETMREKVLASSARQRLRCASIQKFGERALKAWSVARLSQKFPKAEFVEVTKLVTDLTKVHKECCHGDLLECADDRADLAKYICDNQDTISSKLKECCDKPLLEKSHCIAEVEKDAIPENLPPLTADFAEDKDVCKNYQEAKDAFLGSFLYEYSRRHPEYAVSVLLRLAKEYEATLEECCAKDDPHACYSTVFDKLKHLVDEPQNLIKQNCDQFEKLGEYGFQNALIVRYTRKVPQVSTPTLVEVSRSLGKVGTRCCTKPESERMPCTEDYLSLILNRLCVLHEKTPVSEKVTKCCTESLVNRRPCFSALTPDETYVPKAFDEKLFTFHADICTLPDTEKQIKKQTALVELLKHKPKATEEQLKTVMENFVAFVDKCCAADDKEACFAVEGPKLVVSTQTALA
Torsin-1A-interacting protein 1 (Homo sapiens), sequence (Q5JTV8 whole entry, looked up): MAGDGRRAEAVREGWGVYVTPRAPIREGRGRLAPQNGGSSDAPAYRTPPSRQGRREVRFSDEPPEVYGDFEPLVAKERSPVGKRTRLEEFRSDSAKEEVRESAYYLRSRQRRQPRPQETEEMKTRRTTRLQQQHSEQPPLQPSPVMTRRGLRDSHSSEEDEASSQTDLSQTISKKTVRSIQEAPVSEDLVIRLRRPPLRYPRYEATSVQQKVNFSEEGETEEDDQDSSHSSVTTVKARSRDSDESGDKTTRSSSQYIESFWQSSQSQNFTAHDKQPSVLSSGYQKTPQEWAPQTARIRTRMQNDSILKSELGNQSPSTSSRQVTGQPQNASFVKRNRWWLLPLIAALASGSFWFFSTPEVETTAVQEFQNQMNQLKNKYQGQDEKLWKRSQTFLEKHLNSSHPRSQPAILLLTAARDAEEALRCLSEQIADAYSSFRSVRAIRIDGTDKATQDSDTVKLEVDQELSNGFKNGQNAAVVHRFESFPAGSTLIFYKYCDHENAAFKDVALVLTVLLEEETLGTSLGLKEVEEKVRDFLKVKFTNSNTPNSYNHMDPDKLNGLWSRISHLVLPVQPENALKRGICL
Alpha-bungarotoxin (Bungarus multicinctus), sequence (P60615 whole entry, looked up): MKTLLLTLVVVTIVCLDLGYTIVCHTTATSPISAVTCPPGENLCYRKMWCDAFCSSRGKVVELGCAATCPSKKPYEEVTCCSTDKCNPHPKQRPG
Left-right determination factor 2 (Homo sapiens), sequence (O00292 whole entry, looked up): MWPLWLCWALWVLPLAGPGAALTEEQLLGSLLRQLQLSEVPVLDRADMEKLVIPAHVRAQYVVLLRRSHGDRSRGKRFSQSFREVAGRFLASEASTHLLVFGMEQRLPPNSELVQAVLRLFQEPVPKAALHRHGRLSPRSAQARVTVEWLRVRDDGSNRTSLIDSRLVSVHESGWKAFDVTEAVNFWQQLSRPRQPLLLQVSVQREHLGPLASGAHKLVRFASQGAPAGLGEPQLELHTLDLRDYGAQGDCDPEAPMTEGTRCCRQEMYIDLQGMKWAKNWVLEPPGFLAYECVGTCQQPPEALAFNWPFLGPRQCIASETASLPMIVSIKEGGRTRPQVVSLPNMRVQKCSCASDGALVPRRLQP
Concanavalin-A (Canavalia ensiformis), sequence (P02866 whole entry, looked up): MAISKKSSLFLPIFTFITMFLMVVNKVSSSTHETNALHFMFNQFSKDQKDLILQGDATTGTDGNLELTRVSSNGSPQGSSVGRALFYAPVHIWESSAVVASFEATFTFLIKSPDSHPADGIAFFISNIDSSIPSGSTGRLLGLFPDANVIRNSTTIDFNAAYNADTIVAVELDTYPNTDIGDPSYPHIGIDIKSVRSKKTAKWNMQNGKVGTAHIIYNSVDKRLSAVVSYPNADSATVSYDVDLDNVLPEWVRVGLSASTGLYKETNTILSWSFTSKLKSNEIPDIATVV

Consider `CC(C)(C)OC(=O)CC[C@]1(C(=O)O)COC(c2ccc(OCCCO)cc2)=N1`, for which the composite z-score is 0.191 in assay [1]; -0.225 in assay [3]; 0.155 in assay [4]; 0.568 in assay [5]; 0.105 in assay [6]; 0.0326 in assay [7]. Also, the composite z-score in assay [8] was 0.609; in assay [9], 0.672; in assay [10], -0.582; with Albumin (Bos taurus) it was 0.374; in [12], 0.102; in [13], -0.0966. For the same compound, the composite z-score in [14] was 0.803; in assay [15], 1.11; in assay [16], -0.156; in the assay on Sam68 (KHDRBS1) it was -1.05; in [17], -1.92; in assay [18], 0.135. This compound also yielded a z-score in assay [2] of 0.0847. Further, the composite Z-score in [11] is -0.0004 (inactive).
For the compound `COc1ccccc1CN1C(=O)c2ccccc2[C@@H](C(=O)NCC(C)C)[C@@H]1c1ccc(CO)cc1`, the composite z-score in [1] is 1.05; in assay [3], 0.13; in assay [4], 0.139; in [5] it was -0.0968; in [6], -0.196; in [7], -0.776. In addition, the composite z-score in [8] was -0.0069; in assay [9], 0.741; in assay [10] it was -0.544; in the assay with Albumin (Bos taurus) it was -0.325; in assay [12] it was -0.236; in assay [13] it was -0.0226. Moreover, the composite z-score in [14] was 0.623; in [15], 0.368; in [16] it was 0.537; in the assay on Sam68 (KHDRBS1), -0.134; in assay [17], 0.0987; in assay [18] it was 0.358. In addition, the z-score in assay [2] was -0.541. Moreover, the composite Z-score in assay [11] was 0.0829 (inactive).
Take `C=CCNC(=O)[C@H]1[C@@H]2C(=O)O[C@@H](c3ccccc3)[C@@H](c3ccccc3)N2[C@@H](c2ccc(OCCO)cc2)[C@]12C(=O)N(C(=O)OCCOC)c1ccc(C#CC3=CCCCC3)cc12`: the composite z-score in assay [1] was -0.192; in assay [3], 0.652; in assay [4], 1.28; in assay [5] it was 0.171; in assay [6] it was 0.0243; in assay [7], 0.0141. Further, the composite z-score in [8] is -0.038; in [9], 2.23; in [10], 2.5; with Albumin (Bos taurus) it was 0.401; in [12] it was 0.0813; in assay [13], -0.109. The composite z-score was determined as 0.643 in assay [14]; 1.34 in assay [15]; 0.737 in assay [16]; 1.31 in the assay with Sam68 (KHDRBS1); 0.399 in assay [17]; 1.12 in assay [18]. This compound also came in with a z-score in assay [2] of -1.94. The composite Z-score in assay [11] is 0.495 (inactive).
In the case of `CN(C)CCCCCCNC(=O)[C@@H]1C[C@@H]2C(=O)NCC(=O)N2[C@@H]1c1ccc(O)cc1`, the composite z-score in assay [1] is 1.33; in [3] it was 0.932; in assay [4], -1.53; in assay [5] it was -1.89; in [6] it was 0.0785; in assay [7], 0.46. In addition, the composite z-score is -0.213 in [8]; 1.96 in [9]; 1.83 in assay [10]; -0.671 with Albumin (Bos taurus); 0.173 in assay [12]; -0.126 in assay [13]. The composite z-score in assay [14] is 0.683; in assay [15], 2.86; in assay [16], 0.328; in the assay on Sam68 (KHDRBS1), 1.33; in assay [17] it was 1.4; in assay [18] it was 1.21. This compound displayed a z-score in [2] of 0.589. Also, the composite Z-score in assay [11] is 2.25 (inactive).
As for `COc1cccc(C)c1NC(=O)O[C@H]1[C@H](OC(=O)Nc2ccccc2)[C@H](OC(=O)Nc2ccccc2)[C@@H](OC)O[C@@H]1CO`, the composite z-score in assay [1] is 1.3; in assay [3], -0.183; in assay [4], 1.81; in [5] it was 0.645; in assay [6], 0.0775; in assay [7], 0.775. Besides, the composite z-score is -0.236 in assay [8]; 0.0722 in assay [9]; 1.3 in assay [10]; 0.958 with Albumin (Bos taurus); -0.0647 in assay [12]; 0.0564 in [13]. For the same compound, the composite z-score in assay [14] is 0.54; in assay [15], 2.48; in assay [16], 0.25; with Sam68 (KHDRBS1), 1.34; in assay [17], -1.05; in assay [18] it was 1.17. In [2], this compound displayed a z-score of -2.96. For the same compound, in assay [11], the composite Z-score is -0.922 (inactive).

Values taken from PubChem BioAssay.
